HSP90 inh: HSP90 inhibitors, primary screen, cell lysate, luminescence; inhibition, % at 5.6 µM; Rabbit reticulocyte lysate, luciferase refolding luminescence, 3 h; 0.91% of 290,000 active;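 active means inhibition above the screen-wide mean plus 3 SD, computed separately per campaign, cut at about 16% in these data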;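 further: 0% = DMSO wells and 100% = 60 µM geldanamycin wells; inhibitors lower the luminescence because luciferase stays unfolded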
PG9 binder: binders of HIV-1 gp120 antibody PG9, primary screen, biochemical, TR-FRET; HIV-1 gp120 / PG9 antibody interaction; TR-FRET gp120-PG9 antibody binding; inhibition, % at 6.7 µM; 0.43% of 360,000 active; AID 624416, 2012; in the data active means inhibition above about 8.5%
GAA850 FXN act: FXN promoter activators, primary screen, cell-based, luciferase luminescence, HEK293 lucGAA850; activation, % at 6 µM; HEK293 lucGAA850 FXN promoter luciferase reporter, 24 h; percent of 10 µM SAHA response; 0.56% of 360,000 active;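 active means activation above the average of all compounds screened plus 3 SD, cutoff fixed separately per campaign, cut at about 7.5% in these data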;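 further: 0% = DMSO wells and 100% = 10 µM SAHA wells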
SMARCA2 act: SMARCA2 (BRM) function activators, primary screen, cell-based, luminescence, high throughput; activation, % at 9.1 µM; AID 652017, 2013; 1% of 370,000 active; MG213 cells, MMTV-luciferase reporter, dexamethasone, overnight; in the data active means activation above about 7.8%;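 further: 0% = vehicle wells and 100% = reference activator wells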
AI-2 QS mod: Vibrio harveyi AI-2 quorum sensing modulators, primary screen, JMH597 strain, luminescence/OD600 ratio. Vibrio harveyi JMH597 AI-2 luminescence/OD600 ratio, 9 h; hits give low values; strain lacks LuxN and CqsS sensors; 0 = neutral-control median. activity change, % at 7.5 µM. 0.4% of 300,000 active. AID 2094, 2009; in the data active means activity change below about -75%, passing the limit was not always enough;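 further: luminescence divided by OD600 gain over 9 h not by final OD600 alone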
HSF1 inhib: HSF1 inhibitors in luciferase reporter cells, primary screen, cell-based, NIH3T3, luminescence; NIH3T3-HGL HSE-luciferase, MG132-induced, luminescence 8 h; hits give low values; activity change, negative = inhibition, % at 7.5 µM (by protocol); 0.77% of 300,000 active;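 active means more than half of replicate wells show activity change below -50%, luminescence cut by over half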;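 further: luciferase reports HSF-1 transcriptional activity via heat shock element; 0% = median of DMSO wells and -100% = zero luminescence signal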
SMARCA2 act conf: SMARCA2 (BRM) function activators, confirmation, cell-based, luminescence, triplicate; 30% of 3,500 active; MG213 cells, MMTV-luciferase with dexamethasone, overnight; MG213 cells expressing E1A, Rb sequestered; DMSO wells 0%, reference activator 100%; activation, % at 9.1 µM; shares compounds with SMARCA2 act; AID 652260, 2013;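 active means activation above its plate's cutoff, the mean activation of tested wells plus 3 SD, cut at about 7.9% in these data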
VP16 Luc act: GAL4-VP16 luciferase reporter activation, counter-screen for SMARCA2 (BRM) activator project, cell-based, pG5luc, luminescence, high throughput. shares compounds with SMARCA2 act. HEK293 GAL4-VP16 pG5luc reporter; scaled: DMSO wells 0%, SAHA wells 100%. activation, % at 9.1 µM. 41% of 3,500 active. AID 686939, 2013;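 active means activation above the solvent-only control well mean plus 3 SD, averaged across control plates, cut at about 5.2% in these data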
* marks the source's active call; other numbers are inactive results; nt = no result shown. An excerpt weighted towards active compounds, which were near 3.4% of everything screened.

SMILES | HSP90 inh | PG9 binder | GAA850 FXN act | SMARCA2 act | AI-2 QS mod | HSF1 inhib | SMARCA2 act conf | VP16 Luc act
COc1ccc2ccccc2c1CN1CCN(c2ncc(Cc3ccccc3)cn2)CC1 | nt | -3 | nt | -6 | nt | nt | nt | nt
Cc1cc(C)cc(NC(=O)CCN2CC(C)OC(C)C2)c1 (configuration not stated) | 0 | -3 | -1 | 8.4* | 10 | nt | -3 | 2
NS(=O)(=O)c1ccc(NC(=O)COC(=O)c2ccc(Cl)cc2[N+](=O)[O-])cc1 | 5 | 1 | 1 | -2 | -13 | -5 | nt | nt
O=C(c1ccc2nc(N3CCOCC3)sc2c1)N1CCCC1 | -3 | 0 | 1 | 0 | 21 | 5 | nt | nt
Cc1c(C(=O)Nc2ccc3c(c2)OCO3)oc2ccccc12 | -1 | -2 | 6 | 9.7* | 33 | 39 | 0 | 11*
COCC1CCN(Cc2nc(-c3cccs3)no2)C1 (configuration not stated) | 3 | 0 | 6 | 13* | 9 | 8 | 2 | 6.0*
NC(=O)c1ccsc1NC(=O)c1ccc([N+](=O)[O-])o1 | nt | -5 | -1 | 8.3* | nt | nt | 18* | 5
CNc1ccccc(-c2ccc3ccccc3n2)c1=O | 4 | -5 | 2 | 15* | 16 | 12 | 6 | 5.2*
O=C1C(Sc2ccccc2)=C[C@@]2(O)CC[C@@H](O)[C@]1(Sc1ccccc1)[C@H]2O | nt | 0 | nt | 12* | nt | nt | 10* | 2
CCCCN1CC(COCc2ccccc2)Oc2cccc(N3CCCCC3)c2S1(=O)=O (configuration not stated) | nt | -2 | nt | -3 | nt | nt | nt | nt
CN(C)C(=S)NC(=S)Nc1ccc2ccccc2c1 | nt | -2 | 17* | 17* | nt | nt | -11 | 34*
Cc1ccc(/C=C2/NC(=O)[C@H](C)NC2=O)cc1 | 7 | 0 | 3 | 8.4* | 2 | -4 | 2 | 3
Cc1ccn(-c2ccc(NC(=O)c3cccs3)cc2)n1 | 2 | -2 | 2 | 8.0* | 15 | 44 | 9.0* | 7.9*
CSc1ccc(-c2cc(=O)c3ccccc3o2)cc1 | 0 | 1 | 7 | 12* | -14 | 17 | 6 | 12*
C[C@H](CO)N1C[C@H](C)[C@@H](CN(C)S(C)(=O)=O)OCc2cnnn2CCCC1=O | nt | -2 | 0 | 0 | nt | nt | nt | nt
CCCc1ccc(-c2cc(NC(=O)Cc3c(C)[nH]c4ccccc34)ccc2Nc2cccnc2)cc1 | nt | 1 | nt | 1 | nt | nt | nt | nt
CCCC(=O)N1CCN(c2ccc(NC(=O)c3ccc([N+](=O)[O-])o3)cc2)CC1 | -1 | -4 | 7 | -1 | 44 | -11 | nt | nt
O=C(O)/C=C/C(=O)NC1CCCCC1 | 4 | 0 | -1 | -4 | 10 | 15 | nt | nt
Cc1c(CN(C)C)c2c(n1Cc1ccccc1)C(=O)c1ccc(Br)cc1-2 | 0 | -5 | -4 | -2 | 20 | -39 | nt | nt
COc1ccccc1NC(=O)CSc1n[nH]c(Cc2ccccc2)n1 | -3 | 0 | -1 | 5 | 21 | -1 | nt | nt
CCOC(=O)[C@]12CCCC=C1N(Cc1ccc(OC)cc1)C(=O)[C@@H]2CC(=O)NCCCCc1ccccc1 | nt | nt | nt | -3 | nt | nt | nt | nt
O=C(Nc1nc2c(F)cc(F)cc2s1)c1ccccn1 | 2 | 2 | 4 | 11* | 12 | 348 | -14 | 20*
